# Source: publication PMC7862700, “An all-to-all approach to the identification of sequence-specific readers for epigenetic DNA modifications on cytosine”
# What was measured:
# Assay in all cases: DAPPL (digital affinity profiling via proximity ligation, sequencing); 10 mM Tris-HCl pH 7.5, 50 mM NaCl, 1 mM DTT, 4% glycerol, room temperature, 30 min; GST-TFs on glutathione beads, 16-mer random dsDNA library, 0.1% formaldehyde crosslink after washing; high values mean tight binding
# FEV = molecular target: T1, FEV (Homo sapiens, UniProt Q99581 1-238); conditions: protein: recombinant; tags: N-terminal GST; dsDNA, one strand shown
# T1 sequence: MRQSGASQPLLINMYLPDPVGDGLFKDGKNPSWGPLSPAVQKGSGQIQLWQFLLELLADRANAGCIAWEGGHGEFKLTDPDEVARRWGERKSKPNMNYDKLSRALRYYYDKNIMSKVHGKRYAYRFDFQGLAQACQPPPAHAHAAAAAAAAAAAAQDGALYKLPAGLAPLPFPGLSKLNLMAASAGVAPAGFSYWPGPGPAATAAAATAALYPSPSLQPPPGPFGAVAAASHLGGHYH
# Method in brief: (§1)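 Beads coated with glutathione captured GST-fused human transcription factors that had been expressed in yeast, and the factors were then given DNA barcodes and pooled with a tag-only sample. The pools were incubated with 200 nmole of a random double-stranded 16-mer DNA library in Tris/NaCl/DTT/glycerol buffer for 30 min at room temperature, washed, crosslinked with 0.1% formaldehyde and proximity-ligated with BsaI/T4 ligase at 37 °C for 1 h. PCR amplification and Illumina NextSeq500 sequencing came last. Binding signal is each hexamer's read frequency for a factor divided by its frequency for the tag-only sample.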
# ETV5 = ETV5 (Homo sapiens, UniProt P41161 1-510); conditions: protein: recombinant; tags: N-terminal GST; dsDNA, one strand shown
# ETV5, sequence (P41161 whole entry): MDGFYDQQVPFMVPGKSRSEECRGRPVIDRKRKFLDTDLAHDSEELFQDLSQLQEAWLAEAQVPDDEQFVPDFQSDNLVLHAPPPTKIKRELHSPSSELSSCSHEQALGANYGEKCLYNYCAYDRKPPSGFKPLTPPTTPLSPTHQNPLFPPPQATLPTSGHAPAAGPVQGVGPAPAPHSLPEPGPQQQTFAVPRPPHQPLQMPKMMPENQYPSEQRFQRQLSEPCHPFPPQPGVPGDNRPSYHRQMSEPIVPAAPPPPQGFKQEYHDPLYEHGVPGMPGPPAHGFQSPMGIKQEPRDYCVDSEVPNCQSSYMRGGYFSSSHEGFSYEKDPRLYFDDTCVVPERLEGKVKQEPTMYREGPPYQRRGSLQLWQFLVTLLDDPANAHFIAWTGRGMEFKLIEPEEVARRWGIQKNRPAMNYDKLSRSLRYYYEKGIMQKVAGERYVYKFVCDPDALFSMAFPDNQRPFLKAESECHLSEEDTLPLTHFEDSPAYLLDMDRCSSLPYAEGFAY
# Method in brief: as §1
# HSF1 = HSF1 (Homo sapiens, UniProt Q00613 1-529); conditions: protein: recombinant; tags: N-terminal GST; chain copies: 3; dsDNA, one strand shown
# HSF1, sequence (Q00613 whole entry): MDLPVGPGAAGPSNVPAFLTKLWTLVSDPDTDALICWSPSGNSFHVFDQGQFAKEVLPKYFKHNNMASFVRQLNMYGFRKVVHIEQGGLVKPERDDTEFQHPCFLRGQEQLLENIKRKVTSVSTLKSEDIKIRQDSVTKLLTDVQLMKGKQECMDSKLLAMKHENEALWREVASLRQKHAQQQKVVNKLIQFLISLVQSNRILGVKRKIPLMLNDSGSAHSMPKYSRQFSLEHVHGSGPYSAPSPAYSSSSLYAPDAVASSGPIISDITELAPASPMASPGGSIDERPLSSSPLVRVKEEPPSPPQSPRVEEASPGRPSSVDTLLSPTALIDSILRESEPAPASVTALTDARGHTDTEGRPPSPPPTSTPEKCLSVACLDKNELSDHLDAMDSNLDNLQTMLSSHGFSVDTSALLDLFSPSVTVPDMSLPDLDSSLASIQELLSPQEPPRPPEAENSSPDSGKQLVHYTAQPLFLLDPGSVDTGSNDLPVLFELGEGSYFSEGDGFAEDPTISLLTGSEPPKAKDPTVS
# Method in brief: as §1
# SPIC = molecular target: T2, SPIC (Homo sapiens, UniProt Q8N5J4 1-248); conditions: protein: recombinant; tags: N-terminal GST; dsDNA, one strand shown
# T2 sequence: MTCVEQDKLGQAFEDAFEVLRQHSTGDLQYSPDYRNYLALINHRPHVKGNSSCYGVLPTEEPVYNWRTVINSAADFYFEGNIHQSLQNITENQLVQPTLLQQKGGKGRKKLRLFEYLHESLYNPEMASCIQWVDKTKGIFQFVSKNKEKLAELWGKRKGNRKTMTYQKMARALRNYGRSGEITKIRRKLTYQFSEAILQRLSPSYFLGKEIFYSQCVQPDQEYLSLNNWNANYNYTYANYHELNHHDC
# Method in brief: as §1
# ELF4 = ELF4 (Homo sapiens, UniProt Q99607 1-663); conditions: protein: recombinant; tags: N-terminal GST; dsDNA, one strand shown
# ELF4, sequence (Q99607 whole entry): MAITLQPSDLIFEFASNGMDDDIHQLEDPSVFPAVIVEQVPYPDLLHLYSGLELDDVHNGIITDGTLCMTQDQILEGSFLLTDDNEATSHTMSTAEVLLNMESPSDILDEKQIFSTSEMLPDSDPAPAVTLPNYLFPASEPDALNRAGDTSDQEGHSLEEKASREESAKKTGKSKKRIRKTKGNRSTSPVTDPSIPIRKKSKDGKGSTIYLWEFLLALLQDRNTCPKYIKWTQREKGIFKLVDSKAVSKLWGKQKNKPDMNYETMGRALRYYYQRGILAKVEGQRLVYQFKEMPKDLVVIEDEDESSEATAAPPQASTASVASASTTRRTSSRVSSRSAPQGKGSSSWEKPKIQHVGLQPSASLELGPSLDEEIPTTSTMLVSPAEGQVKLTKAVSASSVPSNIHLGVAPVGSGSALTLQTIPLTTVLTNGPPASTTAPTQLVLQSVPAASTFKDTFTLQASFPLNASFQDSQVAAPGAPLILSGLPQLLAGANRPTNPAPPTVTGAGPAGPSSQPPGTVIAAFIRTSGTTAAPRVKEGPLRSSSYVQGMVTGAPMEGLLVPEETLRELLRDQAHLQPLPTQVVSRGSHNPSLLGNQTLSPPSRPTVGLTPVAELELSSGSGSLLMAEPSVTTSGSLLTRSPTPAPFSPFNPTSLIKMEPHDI
# Method in brief: as §1
# ELK4 = molecular target: T3, ELK4 (Homo sapiens, UniProt P28324-2 1-405); conditions: protein: recombinant; tags: N-terminal GST; dsDNA, one strand shown
# T3 sequence: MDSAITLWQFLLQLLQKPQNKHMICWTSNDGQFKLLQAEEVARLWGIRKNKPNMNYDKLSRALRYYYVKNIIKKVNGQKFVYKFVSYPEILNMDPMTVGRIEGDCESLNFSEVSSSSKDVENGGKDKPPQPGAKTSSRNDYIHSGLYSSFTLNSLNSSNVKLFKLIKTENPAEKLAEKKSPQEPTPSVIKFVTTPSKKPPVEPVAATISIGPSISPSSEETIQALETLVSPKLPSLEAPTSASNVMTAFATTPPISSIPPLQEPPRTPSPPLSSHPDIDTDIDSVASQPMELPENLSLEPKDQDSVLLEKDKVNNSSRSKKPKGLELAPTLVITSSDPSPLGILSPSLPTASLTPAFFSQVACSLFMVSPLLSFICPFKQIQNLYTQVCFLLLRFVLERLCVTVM
# Method in brief: as §1
# ETV2 = molecular target: T4, ETV2 (Homo sapiens, UniProt O00321 1-342); conditions: protein: recombinant; tags: N-terminal GST; dsDNA, one strand shown
# T4 sequence: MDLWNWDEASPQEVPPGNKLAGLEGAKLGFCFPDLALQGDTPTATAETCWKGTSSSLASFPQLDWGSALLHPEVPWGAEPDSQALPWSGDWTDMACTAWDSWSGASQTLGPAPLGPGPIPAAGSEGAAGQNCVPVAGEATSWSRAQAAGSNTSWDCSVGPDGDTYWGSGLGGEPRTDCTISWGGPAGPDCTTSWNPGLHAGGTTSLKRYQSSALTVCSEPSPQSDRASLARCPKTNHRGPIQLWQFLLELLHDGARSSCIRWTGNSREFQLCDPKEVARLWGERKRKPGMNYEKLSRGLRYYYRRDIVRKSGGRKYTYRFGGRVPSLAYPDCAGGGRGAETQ
# Method in brief: as §1
# ELF3 = molecular target: T5, ELF3 (Homo sapiens, UniProt P78545 1-371); conditions: protein: recombinant; tags: N-terminal GST; dsDNA, one strand shown
# T5 sequence: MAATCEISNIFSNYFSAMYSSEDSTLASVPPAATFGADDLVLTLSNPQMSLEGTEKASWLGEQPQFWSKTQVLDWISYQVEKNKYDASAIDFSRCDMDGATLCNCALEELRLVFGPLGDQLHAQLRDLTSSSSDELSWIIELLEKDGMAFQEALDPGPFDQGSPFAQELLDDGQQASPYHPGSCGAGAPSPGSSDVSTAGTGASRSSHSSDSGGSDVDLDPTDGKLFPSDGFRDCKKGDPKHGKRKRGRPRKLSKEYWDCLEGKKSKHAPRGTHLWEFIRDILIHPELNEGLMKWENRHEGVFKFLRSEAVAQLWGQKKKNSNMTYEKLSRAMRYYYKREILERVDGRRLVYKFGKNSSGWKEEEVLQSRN
# Method in brief: as §1
# CRX = CRX (Homo sapiens, UniProt O43186 1-299); conditions: protein: recombinant; tags: N-terminal GST; dsDNA, one strand shown
# CRX, sequence (O43186 whole entry): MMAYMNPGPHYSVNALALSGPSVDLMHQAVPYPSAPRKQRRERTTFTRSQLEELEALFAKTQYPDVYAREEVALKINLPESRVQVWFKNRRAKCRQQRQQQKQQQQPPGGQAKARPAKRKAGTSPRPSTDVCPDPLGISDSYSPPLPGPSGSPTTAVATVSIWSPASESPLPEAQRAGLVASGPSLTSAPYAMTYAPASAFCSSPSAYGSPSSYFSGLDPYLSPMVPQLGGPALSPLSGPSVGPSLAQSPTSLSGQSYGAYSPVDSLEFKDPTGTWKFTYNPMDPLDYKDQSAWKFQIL
# Method in brief: as §1
# ETV1 = ETV1 (Homo sapiens, UniProt P50549 1-477); conditions: protein: recombinant; tags: N-terminal GST; dsDNA, one strand shown
# ETV1, sequence (P50549 whole entry): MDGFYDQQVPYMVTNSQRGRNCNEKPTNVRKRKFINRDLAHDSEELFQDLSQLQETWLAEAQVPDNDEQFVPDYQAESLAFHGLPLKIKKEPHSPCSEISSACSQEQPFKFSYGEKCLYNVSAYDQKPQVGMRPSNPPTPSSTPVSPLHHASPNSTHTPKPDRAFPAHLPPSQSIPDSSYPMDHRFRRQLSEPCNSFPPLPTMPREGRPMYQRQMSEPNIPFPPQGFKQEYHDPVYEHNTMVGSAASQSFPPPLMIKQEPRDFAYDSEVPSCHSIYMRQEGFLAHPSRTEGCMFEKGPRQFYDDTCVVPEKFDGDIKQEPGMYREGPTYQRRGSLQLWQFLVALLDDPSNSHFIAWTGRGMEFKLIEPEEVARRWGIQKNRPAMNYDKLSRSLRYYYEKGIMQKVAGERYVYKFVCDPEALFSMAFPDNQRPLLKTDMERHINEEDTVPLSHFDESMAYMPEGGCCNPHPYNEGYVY
# Method in brief: as §1
# ERF = molecular target: T6, ERF (Homo sapiens, UniProt P50548 1-548); conditions: protein: recombinant; tags: N-terminal GST; dsDNA, one strand shown
# T6 sequence: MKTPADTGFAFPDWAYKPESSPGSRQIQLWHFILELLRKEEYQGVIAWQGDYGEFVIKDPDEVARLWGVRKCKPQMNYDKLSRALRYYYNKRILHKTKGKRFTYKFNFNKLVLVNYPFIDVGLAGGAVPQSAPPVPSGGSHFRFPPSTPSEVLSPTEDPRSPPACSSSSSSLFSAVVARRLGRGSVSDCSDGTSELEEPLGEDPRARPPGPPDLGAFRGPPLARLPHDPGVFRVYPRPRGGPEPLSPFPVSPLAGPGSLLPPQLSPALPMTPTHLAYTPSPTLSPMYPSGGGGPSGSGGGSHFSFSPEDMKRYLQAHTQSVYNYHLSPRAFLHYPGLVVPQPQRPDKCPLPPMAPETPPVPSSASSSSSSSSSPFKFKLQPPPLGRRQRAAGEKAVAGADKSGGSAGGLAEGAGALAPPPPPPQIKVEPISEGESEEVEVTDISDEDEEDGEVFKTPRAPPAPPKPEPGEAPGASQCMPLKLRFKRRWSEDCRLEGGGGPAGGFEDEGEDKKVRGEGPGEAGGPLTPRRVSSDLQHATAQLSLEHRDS
# Method in brief: as §1
# ETV3L = molecular target: T7, ETV3L (Homo sapiens, UniProt Q6ZN32 1-361); conditions: protein: recombinant; tags: N-terminal GST; dsDNA, one strand shown
# T7 sequence: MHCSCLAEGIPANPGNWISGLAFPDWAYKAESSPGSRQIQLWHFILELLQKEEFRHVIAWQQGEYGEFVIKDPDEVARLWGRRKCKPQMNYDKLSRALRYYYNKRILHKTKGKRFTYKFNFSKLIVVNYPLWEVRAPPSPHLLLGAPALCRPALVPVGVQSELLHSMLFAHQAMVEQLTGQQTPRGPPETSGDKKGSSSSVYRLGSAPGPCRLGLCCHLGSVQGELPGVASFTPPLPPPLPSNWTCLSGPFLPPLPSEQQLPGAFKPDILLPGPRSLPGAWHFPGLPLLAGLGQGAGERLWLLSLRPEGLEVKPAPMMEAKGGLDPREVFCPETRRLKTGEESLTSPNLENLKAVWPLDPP
# Method in brief: as §1
# ETS2 = molecular target: T8, ETS2 (Homo sapiens, UniProt P15036 1-469); conditions: protein: recombinant; tags: N-terminal GST; dsDNA, one strand shown
# T8 sequence: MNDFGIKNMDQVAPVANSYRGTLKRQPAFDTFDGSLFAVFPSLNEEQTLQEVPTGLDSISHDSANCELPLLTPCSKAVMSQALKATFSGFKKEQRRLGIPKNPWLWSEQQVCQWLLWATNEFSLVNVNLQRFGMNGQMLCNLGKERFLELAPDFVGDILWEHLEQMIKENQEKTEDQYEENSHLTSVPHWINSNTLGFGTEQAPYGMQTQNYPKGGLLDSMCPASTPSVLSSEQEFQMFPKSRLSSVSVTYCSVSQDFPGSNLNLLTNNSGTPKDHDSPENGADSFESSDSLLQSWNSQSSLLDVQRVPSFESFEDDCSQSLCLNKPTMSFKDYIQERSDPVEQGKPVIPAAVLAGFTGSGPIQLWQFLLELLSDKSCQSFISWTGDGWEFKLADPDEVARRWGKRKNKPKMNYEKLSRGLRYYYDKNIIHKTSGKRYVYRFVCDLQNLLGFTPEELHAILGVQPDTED
# Method in brief: as §1
# SPDEF = molecular target: T9, SPDEF (Homo sapiens, UniProt O95238 1-335); conditions: protein: recombinant; tags: N-terminal GST; dsDNA, one strand shown
# T9 sequence: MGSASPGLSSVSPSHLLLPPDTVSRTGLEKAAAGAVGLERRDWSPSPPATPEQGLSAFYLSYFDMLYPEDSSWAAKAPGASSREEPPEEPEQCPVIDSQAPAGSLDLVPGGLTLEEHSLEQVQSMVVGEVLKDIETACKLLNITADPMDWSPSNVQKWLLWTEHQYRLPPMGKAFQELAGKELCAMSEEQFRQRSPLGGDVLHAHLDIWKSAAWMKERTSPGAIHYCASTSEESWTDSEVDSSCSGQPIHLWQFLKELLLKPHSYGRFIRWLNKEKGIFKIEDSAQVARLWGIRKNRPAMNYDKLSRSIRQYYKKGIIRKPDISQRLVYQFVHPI
# Method in brief: as §1
# ETV7 = molecular target: T10, ETV7 (Homo sapiens, UniProt Q9Y603 1-341); conditions: protein: recombinant; tags: N-terminal GST; dsDNA, one strand shown
# T10 sequence: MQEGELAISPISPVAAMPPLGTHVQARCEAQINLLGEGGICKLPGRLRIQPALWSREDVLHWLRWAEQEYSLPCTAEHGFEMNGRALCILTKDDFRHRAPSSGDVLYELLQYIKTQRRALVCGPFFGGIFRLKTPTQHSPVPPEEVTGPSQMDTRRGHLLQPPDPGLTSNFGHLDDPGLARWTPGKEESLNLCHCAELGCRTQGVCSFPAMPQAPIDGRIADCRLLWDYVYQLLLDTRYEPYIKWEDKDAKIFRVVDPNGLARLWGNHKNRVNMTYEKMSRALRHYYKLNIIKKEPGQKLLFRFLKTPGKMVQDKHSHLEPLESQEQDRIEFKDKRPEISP
# Method in brief: as §1
# ELF5 = molecular target: T11, ELF5 (Homo sapiens, UniProt Q9UKW6-2 1-255); conditions: protein: recombinant; tags: N-terminal GST; dsDNA, one strand shown
# T11 sequence: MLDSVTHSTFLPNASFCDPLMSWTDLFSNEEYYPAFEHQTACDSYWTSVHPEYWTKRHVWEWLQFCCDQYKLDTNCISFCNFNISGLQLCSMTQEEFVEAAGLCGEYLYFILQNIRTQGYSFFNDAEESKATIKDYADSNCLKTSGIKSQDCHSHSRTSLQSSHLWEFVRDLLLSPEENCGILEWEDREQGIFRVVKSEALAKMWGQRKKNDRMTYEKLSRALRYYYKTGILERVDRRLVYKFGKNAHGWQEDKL
# Method in brief: as §1
# ETV3 = molecular target: T12, ETV3 (Homo sapiens, UniProt P41162-2 1-143); conditions: protein: recombinant; tags: N-terminal GST; dsDNA, one strand shown
# T12 sequence: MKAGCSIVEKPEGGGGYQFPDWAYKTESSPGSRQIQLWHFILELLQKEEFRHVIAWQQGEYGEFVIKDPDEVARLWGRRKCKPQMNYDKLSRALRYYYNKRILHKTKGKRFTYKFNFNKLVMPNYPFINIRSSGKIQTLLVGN
# Method in brief: as §1
# ETV6 = ETV6 (Homo sapiens, UniProt P41212 1-452); conditions: protein: recombinant; tags: N-terminal GST; dsDNA, one strand shown
# ETV6, sequence (P41212 whole entry): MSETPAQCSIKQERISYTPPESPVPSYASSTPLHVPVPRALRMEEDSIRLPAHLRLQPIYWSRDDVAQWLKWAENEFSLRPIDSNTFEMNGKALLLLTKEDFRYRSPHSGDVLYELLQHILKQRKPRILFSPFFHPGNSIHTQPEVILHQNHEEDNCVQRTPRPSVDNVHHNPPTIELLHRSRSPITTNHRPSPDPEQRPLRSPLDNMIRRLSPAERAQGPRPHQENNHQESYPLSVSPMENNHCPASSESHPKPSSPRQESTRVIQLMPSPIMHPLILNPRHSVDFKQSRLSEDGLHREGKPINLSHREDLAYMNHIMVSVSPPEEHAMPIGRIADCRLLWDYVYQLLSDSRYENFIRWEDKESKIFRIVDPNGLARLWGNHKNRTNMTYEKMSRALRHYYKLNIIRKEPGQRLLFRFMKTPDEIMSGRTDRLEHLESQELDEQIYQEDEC
# Method in brief: as §1
sequence,measurement,setting,value
ATTAGC,binding signal,FEV,"1.05 fold enrichment (6-mer frequency, TF over GST control)"
same,binding signal,ETV5,"1.04 fold enrichment (6-mer frequency, TF over GST control)"
same,binding signal,HSF1,"1.87 fold enrichment (6-mer frequency, TF over GST control)"
same,binding signal,SPIC,"1.22 fold enrichment (6-mer frequency, TF over GST control)"
same,binding signal,ELF4,"1.15 fold enrichment (6-mer frequency, TF over GST control)"
same,binding signal,ELK4,"1.14 fold enrichment (6-mer frequency, TF over GST control)"
same,binding signal,ETV2,"1.13 fold enrichment (6-mer frequency, TF over GST control)"
same,binding signal,ELF3,"1.14 fold enrichment (6-mer frequency, TF over GST control)"
same,binding signal,CRX,"2.83 fold enrichment (6-mer frequency, TF over GST control)"
same,binding signal,ETV1,"1.16 fold enrichment (6-mer frequency, TF over GST control)"
same,binding signal,ERF,"1.09 fold enrichment (6-mer frequency, TF over GST control)"
same,binding signal,ETV3L,"1.13 fold enrichment (6-mer frequency, TF over GST control)"
same,binding signal,ETS2,"1.13 fold enrichment (6-mer frequency, TF over GST control)"
same,binding signal,SPDEF,"1.09 fold enrichment (6-mer frequency, TF over GST control)"
same,binding signal,ETV7,"1.17 fold enrichment (6-mer frequency, TF over GST control)"
same,binding signal,ELF5,"1.1 fold enrichment (6-mer frequency, TF over GST control)"
same,binding signal,ETV3,"1.16 fold enrichment (6-mer frequency, TF over GST control)"
same,binding signal,ETV6,"1.1 fold enrichment (6-mer frequency, TF over GST control)"
